Structures are written as SMILES. Active and inactive are the calls of the source.

Experiment [1] concerns Plasmodium falciparum Sir2 (PF13_0152, Sir2A). As to the kind of experiment: pfSir2 binders on small-molecule microarrays, primary screen, biochemical, small-molecule microarray, 635 nm fluorescence (AID 1098).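 Note: score merges spot fluorescence intensity with its signal-to-noise ratio.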 As to conditions: small-molecule microarray binding, fluorescence 635 nm; higher = more signal.
Experiment [2] can be described thus: small-molecule microarray binders of probe aDKK1, primary screen, biochemical, biotinylated probe, 635/667 nm fluorescence (AID 1099).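 Note: score merges 667nm spot fluorescence with signal to noise across triplicate slides.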 As to conditions: higher = more signal.
The nature of experiment [3]: small-molecule microarray binders of probe aCHRDL2, primary screen, biochemical, biotinylated probe, 635/667 nm fluorescence (AID 1100). As to conditions: higher = more signal.
Experiment [4] is described as follows: splicing luciferase reporter signal modulators, primary screen, spliceosome inhibition project, cell-based, HEK293, splice +/- reporter (AID 1101).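 Note: HEK293 cells carrying a splicing-competent luciferase reporter gene; test concentration not given here.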 As to conditions: luminescence, 24 h, higher = more signal, called active from +8 up or from −8 down.
In experiment [5] the target is Fibroblast growth factor 10 (Homo sapiens) (UniProt O15520). Description: FGF10 binders on small-molecule microarrays, primary screen, biochemical, small-molecule microarray, 635 nm fluorescence (AID 1102). As to conditions: FGF10 binding, fluorescence 635 nm, higher = more signal.
Experiment [6] has as its system glycogen synthase kinase-3 (GSK3A per assay name; protocol says GSK3B). As to the kind of experiment: GSK3 binders on small-molecule microarrays, primary screen, biochemical, small-molecule microarray, 635 nm fluorescence, GSK3A (AID 1103). Note: the record names both GSK3A and GSK3B. As to conditions: small-molecule microarray binding, fluorescence 635 nm; higher = more signal.
For experiment [7], the target named is Epidermal growth factor receptor (Homo sapiens) (UniProt P00533). Description: EGFR binders on small-molecule microarrays, primary screen, biochemical, small-molecule microarray, 635 nm fluorescence (AID 1104).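 Note: score merges 667 nm emission intensity with spot signal to noise over triplicate slides.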 As to conditions: EGFR binding, higher = more signal.
Experiment [8] deals with Follistatin-related protein 3 (Homo sapiens) (UniProt O95633). As to the kind of experiment: FSTL3 binders on small-molecule microarrays, primary screen, biochemical, small-molecule microarray, 635 nm fluorescence (AID 1105).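 Note: score merges emission near 667 nm and signal to noise per printed spot across three slides.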 As to conditions: FSTL3 binding, higher = more signal.
For experiment [9], the target named is Dickkopf-related protein 1 (Homo sapiens) (UniProt O94907). Description: DKK1 binders on small-molecule microarrays, primary screen, biochemical, small-molecule microarray, 635 nm fluorescence scan (AID 1106).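 Note: score merges emission near 667 nm with signal to noise over three replicate slides.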 As to conditions: DKK1 binding, higher = more signal.
In experiment [10] the test system is Inhibin beta A chain (activin A). As to the kind of experiment: INHBA (activin A) binders on microarrays, primary screen, biochemical, small-molecule microarray, 635 nm fluorescence scan (AID 1107).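 Note: mouse activin A protein probed at 4.33 µg/mL on printed slides; score merges bound-protein fluorescence near 667 nm with spot signal-to-noise.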 As to conditions: small-molecule microarray binding, higher = more signal.
The test system of experiment [11] is Human papillomavirus type 1a protein E7 (residues 44-93). Description: HPV1a E7 fragment binders on microarrays, primary screen, biochemical, small-molecule microarray, residues 44-93, 635 nm fluorescence (AID 1108).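 Note: E7 fragment applied at 1 µg/mL in TBST for 1 h at 4 C; score combines spot fluorescence with its signal to noise ratio.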 As to conditions: small-molecule microarray binding, fluorescence 635 nm; higher = more signal.
A short description of experiment [12]: modulators of HCV replicon luciferase signal, primary screen, HCV replication inhibitor project, Huh7 cells, luciferase reporter (AID 1109).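 Note: huh7 hepatoma cells harbouring a luciferase neomycin HCV replicon reporter; luciferase luminescence as measure of HCV replicon replication; test concentration not given here.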 As to conditions: 48 h, higher = more signal.
The target in experiment [13] is Left-right determination factor 2 (Homo sapiens) (UniProt O00292). As to the kind of experiment: LEFTY2 binders on small-molecule microarrays, primary screen, biochemical, small-molecule microarray, 635 nm fluorescence scan (AID 1110). As to conditions: LEFTY2 binding, higher = more signal.
Experiment [14] deals with Calmodulin-1 (Homo sapiens) (UniProt P0DP23). Description: CALM1 binders on microarrays, EGTA buffer, profiling panel, biochemical, small-molecule microarray, Cy5-labelled CALM1 (AID 1111).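 Note: labelled calmodulin applied in Tris saline Tween buffer holding calcium plus EGTA and DTT.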 As to conditions: Cy5-CALM1 binding fluorescence, higher = more signal.
Experiment [15] has the same target. As to the kind of experiment: calcium-bound CALM1 binders on microarrays, profiling panel, artefact control for SMM control-protein annotation, biochemical, small-molecule microarray, Cy5-labelled CALM1, plus calcium (AID 1112).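 Note: score merges spot fluorescence with signal to noise from triplicate slides.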 As to conditions: Cy5-CALM1 binding fluorescence, higher = more signal.
Experiment [16] is described as follows: small-molecule microarray binders of probe aWnt5a, primary screen, biochemical, biotinylated probe, 635/667 nm fluorescence (AID 1113).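 Note: score merges 667 nm fluorescence intensity with signal-to-noise per printed feature.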 As to conditions: higher = more signal.
Experiment [17] in a line: small-molecule microarray binders of probe aShh, primary screen, biochemical, biotinylated probe, 635/667 nm fluorescence (AID 1114).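 Note: probe is biotin-labelled aShh protein from a stem cell growth factor screen; measures binding of labelled protein to compounds printed on the slide; score merges feature fluorescence at 667 nm with signal-to-noise.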 As to conditions: higher = more signal.
Experiment [18] can be described thus: small-molecule microarray binders of probe aNog, primary screen, biochemical, biotinylated probe, 635/667 nm fluorescence (AID 1115).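 Note: probe is biotinylated aNog protein used at 0.15 µg/mL for 1 h at 4 C; z-score combines 667 nm fluorescence of each spot with its signal to noise.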 As to conditions: higher = more signal.
Experiment [19] concerns the target Torsin-1A-interacting protein 1 (Homo sapiens) (UniProt Q5JTV8). As to the kind of experiment: LAP1 binders from COS7 cell lysate, primary screen, small-molecule microarray, 635/667 nm fluorescence (AID 1116). As to conditions: COS7-hLAP1 lysate binding, 635 nm fluorescence, higher = more signal.
The target in experiment [20] is Alpha-bungarotoxin (Bungarus multicinctus) (UniProt P60615). As to the kind of experiment: alpha-bungarotoxin binders on microarray, profiling panel, artefact control for SMM control protein annotation, biochemical, small-molecule microarray, Alexa647 label, 635/667 nm fluorescence (AID 1117). As to conditions: alpha-BTX-A647 binding fluorescence, higher = more signal.
Alpha-bungarotoxin (Bungarus multicinctus), sequence (P60615 whole entry, looked up): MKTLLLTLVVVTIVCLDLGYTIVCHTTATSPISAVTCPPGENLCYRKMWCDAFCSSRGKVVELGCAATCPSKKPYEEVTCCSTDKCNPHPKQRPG

Epidermal growth factor receptor (Homo sapiens), sequence (P00533 whole entry, looked up): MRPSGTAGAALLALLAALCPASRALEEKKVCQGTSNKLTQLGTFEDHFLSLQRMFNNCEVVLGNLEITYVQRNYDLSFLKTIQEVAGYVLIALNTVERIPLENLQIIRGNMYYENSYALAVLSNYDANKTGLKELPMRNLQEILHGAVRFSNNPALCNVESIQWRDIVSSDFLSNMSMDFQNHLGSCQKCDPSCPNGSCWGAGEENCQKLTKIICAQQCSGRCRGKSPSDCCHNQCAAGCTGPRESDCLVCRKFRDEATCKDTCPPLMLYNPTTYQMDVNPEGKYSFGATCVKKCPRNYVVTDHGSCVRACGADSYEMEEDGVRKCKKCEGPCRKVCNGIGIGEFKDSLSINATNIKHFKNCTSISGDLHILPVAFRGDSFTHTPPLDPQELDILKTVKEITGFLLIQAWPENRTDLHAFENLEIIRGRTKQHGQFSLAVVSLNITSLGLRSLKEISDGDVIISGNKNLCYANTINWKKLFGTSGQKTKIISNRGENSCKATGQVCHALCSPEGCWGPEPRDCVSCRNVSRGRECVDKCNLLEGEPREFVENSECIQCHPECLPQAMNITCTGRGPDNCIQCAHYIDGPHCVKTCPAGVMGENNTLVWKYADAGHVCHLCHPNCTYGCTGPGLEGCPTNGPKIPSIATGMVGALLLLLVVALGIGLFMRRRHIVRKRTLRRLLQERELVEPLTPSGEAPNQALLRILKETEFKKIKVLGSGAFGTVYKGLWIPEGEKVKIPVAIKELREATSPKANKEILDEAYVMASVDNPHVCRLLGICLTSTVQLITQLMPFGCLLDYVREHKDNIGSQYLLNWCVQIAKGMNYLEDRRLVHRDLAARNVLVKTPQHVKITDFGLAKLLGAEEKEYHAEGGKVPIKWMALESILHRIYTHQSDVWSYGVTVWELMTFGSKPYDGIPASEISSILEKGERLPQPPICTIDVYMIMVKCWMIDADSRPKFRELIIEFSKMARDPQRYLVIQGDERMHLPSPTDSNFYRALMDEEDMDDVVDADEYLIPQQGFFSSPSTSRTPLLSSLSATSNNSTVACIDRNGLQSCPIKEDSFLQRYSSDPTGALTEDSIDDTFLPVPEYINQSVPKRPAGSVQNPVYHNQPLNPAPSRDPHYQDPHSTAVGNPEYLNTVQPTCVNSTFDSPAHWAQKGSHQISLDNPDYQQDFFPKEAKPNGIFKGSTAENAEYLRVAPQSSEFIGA
Torsin-1A-interacting protein 1 (Homo sapiens), sequence (Q5JTV8 whole entry, looked up): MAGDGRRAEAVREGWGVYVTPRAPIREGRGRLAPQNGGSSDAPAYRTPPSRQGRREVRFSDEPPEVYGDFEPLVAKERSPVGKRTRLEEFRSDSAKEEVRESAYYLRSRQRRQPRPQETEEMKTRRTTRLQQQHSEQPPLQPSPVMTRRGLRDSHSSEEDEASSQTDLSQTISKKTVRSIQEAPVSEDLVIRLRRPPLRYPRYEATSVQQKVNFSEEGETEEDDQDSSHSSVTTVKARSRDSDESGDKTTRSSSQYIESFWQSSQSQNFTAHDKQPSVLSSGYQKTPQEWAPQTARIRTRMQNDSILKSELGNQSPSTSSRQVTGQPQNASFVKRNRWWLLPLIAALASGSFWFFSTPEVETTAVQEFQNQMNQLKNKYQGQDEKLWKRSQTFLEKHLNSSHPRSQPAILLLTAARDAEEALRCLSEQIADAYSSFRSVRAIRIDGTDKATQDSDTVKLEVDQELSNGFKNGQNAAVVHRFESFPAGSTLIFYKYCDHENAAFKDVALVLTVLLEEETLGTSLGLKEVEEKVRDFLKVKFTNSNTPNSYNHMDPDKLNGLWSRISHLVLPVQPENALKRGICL
Fibroblast growth factor 10 (Homo sapiens), sequence (O15520 whole entry, looked up): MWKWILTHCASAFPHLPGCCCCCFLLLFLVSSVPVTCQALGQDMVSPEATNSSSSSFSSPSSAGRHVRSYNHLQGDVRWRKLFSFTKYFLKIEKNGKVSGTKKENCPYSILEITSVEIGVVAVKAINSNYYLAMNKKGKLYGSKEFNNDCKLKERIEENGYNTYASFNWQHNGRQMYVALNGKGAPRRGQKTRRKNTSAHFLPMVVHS
Dickkopf-related protein 1 (Homo sapiens), sequence (O94907 whole entry, looked up): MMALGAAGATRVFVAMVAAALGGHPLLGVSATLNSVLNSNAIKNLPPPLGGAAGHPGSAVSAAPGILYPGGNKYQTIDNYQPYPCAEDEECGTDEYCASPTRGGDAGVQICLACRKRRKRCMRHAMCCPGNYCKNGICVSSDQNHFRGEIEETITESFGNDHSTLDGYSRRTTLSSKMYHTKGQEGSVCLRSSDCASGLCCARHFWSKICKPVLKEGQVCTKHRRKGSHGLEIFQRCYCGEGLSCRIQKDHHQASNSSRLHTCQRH
Left-right determination factor 2 (Homo sapiens), sequence (O00292 whole entry, looked up): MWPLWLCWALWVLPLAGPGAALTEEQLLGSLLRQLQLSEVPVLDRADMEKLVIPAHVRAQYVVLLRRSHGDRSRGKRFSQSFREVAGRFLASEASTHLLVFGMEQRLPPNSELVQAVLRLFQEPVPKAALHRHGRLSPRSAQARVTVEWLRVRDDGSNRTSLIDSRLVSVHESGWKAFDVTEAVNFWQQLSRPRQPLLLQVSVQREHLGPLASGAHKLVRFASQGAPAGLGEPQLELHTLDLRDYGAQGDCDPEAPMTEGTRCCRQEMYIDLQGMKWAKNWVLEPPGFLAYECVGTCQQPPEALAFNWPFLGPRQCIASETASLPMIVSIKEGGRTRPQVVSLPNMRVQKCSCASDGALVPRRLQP
Follistatin-related protein 3 (Homo sapiens), sequence (O95633 whole entry, looked up): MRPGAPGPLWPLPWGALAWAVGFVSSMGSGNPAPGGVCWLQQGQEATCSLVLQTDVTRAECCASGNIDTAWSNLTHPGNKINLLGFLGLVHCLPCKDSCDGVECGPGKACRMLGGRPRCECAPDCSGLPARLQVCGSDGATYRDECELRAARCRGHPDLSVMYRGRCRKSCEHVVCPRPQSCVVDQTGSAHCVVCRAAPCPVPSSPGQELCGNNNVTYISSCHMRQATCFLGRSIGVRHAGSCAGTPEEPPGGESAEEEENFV

As for `CCOC(=O)CCN1C(=O)[C@H]2[C@@H]3C(=CC[C@H]2C1=O)C(=O)[C@H]1O[C@H]1[C@H]3O`, the composite z-score in experiment [1] was 1.1; in experiment [2] it was -0.33; in [3], -0.291; in experiment [5] it was -0.632; in experiment [6], -0.837; in experiment [7], -0.0633. The composite z-score in [8] is -1.16; in experiment [9], -0.324; in experiment [10], -0.483; in experiment [11] it was -0.636; in [13] it was -0.72; in experiment [14], -0.719. Also, the composite z-score was -0.481 in [15]; -0.222 in experiment [16]; -0.221 in experiment [17]; -0.358 in [18]; 0.447 in [19]; -0.473 in experiment [20]. The z-score in [4] was 6.66 (inactive); in [12] it was -4.75.
Turning to `CO[C@H]1COC(=O)CCC[C@H](C)[C@@H](OC)COC(=O)CC=C[C@@H]1C`, the composite z-score is 0.981 in experiment [1]; -0.26 in experiment [2]; -0.811 in experiment [3]; 0.267 in [5]; 0.278 in experiment [6]; 0.711 in experiment [7]. The composite z-score in experiment [8] is 0.319; in experiment [9] it was 0.846; in experiment [10], 0.691; in experiment [11], -0.431; in [13] it was 0.966; in experiment [14], -0.946. Further, the composite z-score in experiment [15] is -1.1; in experiment [16] it was -0.191; in experiment [17], -0.0248; in experiment [18], -0.267; in experiment [19], 0.387; in [20], 0.0355. Also, the z-score in experiment [4] is -1.05 (inactive); in experiment [12], -1.63.
`CC(C)[C@@H](OCc1ccccc1)[C@H](C)CON=C1[C@H]2CCn3c(=O)n(-c4ccccc4)c(=O)n3[C@H]2[C@H](O)[C@@H]2O[C@H]12`: the composite z-score was 0.552 in experiment [1]; -0.0364 in experiment [2]; -0.562 in experiment [3]; 0.785 in experiment [5]; 0.227 in experiment [6]; 0.329 in experiment [7]. The composite z-score in experiment [8] was 0.0089; in experiment [9] it was 1.24; in experiment [10] it was 0.236; in experiment [11], 0.416; in experiment [13] it was 0.677; in experiment [14], -0.404. The composite z-score was -0.366 in experiment [15]; -0.147 in experiment [16]; -0.134 in experiment [17]; -0.124 in experiment [18]; -0.005 in [19]; 0.251 in experiment [20]. In addition, the figures for the z-score in experiment [4] and in [12] were 3.43 (inactive) and -4.23, respectively.
Regarding `CCOC(=O)NN=C1C[C@@H](O)[C@@H](O)[C@@H]2[C@@H]3C(=O)N(C[C@@H]4CCCO4)C(=O)[C@@H]3CC[C@H]12`, the composite z-score in experiment [1] was 0.348; in experiment [2], -0.0748; in [3], -0.317; in [5], 0.515; in [6], 0.417; in [7], 0.401. The composite z-score in [8] is 0.264; in experiment [9], 0.504; in experiment [10] it was 0.17; in [11] it was 0.463; in experiment [13], 0.828; in [14], -0.47. For the same compound, the composite z-score in [15] is -0.593; in experiment [16], -0.169; in experiment [17], -0.0146; in [18] it was -0.166; in experiment [19], 0.998; in experiment [20], -0.213. Besides, the z-score in experiment [4] is 0.488 (inactive); in [12], -0.0078.
For `C=C(C)C(=O)OC[C@H]1CN2[C@@H](CC[C@@H](C)[C@@H]2c2ccc(Br)cc2)C(=O)O1`, the composite z-score in [1] was 0.789; in experiment [2], -0.366; in experiment [3] it was -0.264; in experiment [5] it was 0.261; in experiment [6], 0.179; in experiment [7], 0.135. The composite z-score in experiment [8] is -0.214; in [9], 0.302; in experiment [10], 1.26; in experiment [11] it was 0.33; in experiment [13] it was 0.373; in experiment [14], -0.562. Further, the composite z-score was -0.395 in experiment [15]; -0.178 in experiment [16]; -0.0553 in experiment [17]; -0.353 in experiment [18]; -0.273 in experiment [19]; 0.534 in experiment [20]. Further, the results for the z-score in experiment [4] and in [12] were -0.286 (inactive) and 1.25, respectively.
Regarding `COC(=O)CC=C[C@@H](C)[C@@H](C=NOC(C)CN1CCCc2nc(C)c(C)cc21)NS(=O)(=O)c1ccc(C)cc1` (stereo not given in full), the composite z-score was 0.268 in experiment [1]; 0.219 in experiment [2]; -0.296 in [3]; 0.65 in experiment [5]; 0.793 in experiment [6]; 0.568 in [7]. For the same compound, the composite z-score in [8] was 1.01; in experiment [9], 0.829; in experiment [10], 0.932; in experiment [11], 1.09; in experiment [13] it was 0.817; in [14] it was -0.481. The composite z-score in experiment [15] was -0.56; in experiment [16], -0.0758; in experiment [17], 0.213; in [18], -0.0172; in experiment [19], 0.232; in experiment [20], -0.0193. The z-score in experiment [4] was 0.218 (inactive); in [12], -1.05.

For the origin of these results see PubChem BioAssay.
